CHX counter: Cycloheximide Counterscreen for Small Molecule Inhibitors of Shiga Toxin | cell reporter, cycloheximide protein synthesis inhibition counterscreen | max response, % | hit rate 12% among 300,000 | AID 2314, 2010; in the data active = max response mostly above about 13%, no sharp cut-off; inactive = mostly below about 14%; also: read at 38.3 µM for the half of the compounds with a filed dose; 0% is about no effect
Pf growth 48h: Primary qHTS for delayed death inhibitors of the malarial parasite plastid, 48 hour incubation | hit rate 5.9% among 310,000 | P. falciparum luciferase growth in erythrocytes, 48 h | AID 504832, 2011 | Potency, µM (series often up to 28.7 µM), without a hit: top-dose activity change, negative = inhibition, actives largely listed as inhibitors; also: potency is read from the fitted curve at half-maximal effect; % is scaled to controls: 0 for no effect and ±100 for the full control effect
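Luciferase-expressing P. falciparum in infected erythrocytes (2% hematocrit, 0.1% parasitemia final) in RPMI 1640/0.5% Albumax were exposed to compound for 48 hours at 37 C, 5% CO2; growth read as luminescence.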
HCMV inh: qHTS Assay for inhibitors of the human cytomegalovirus (HCMV). HFF cells, HCMV-luciferase reporter, 72 h; stronger effect = lower value. activity change, negative = inhibition, % at 57.5 µM. hit rate 4.5% among 410,000; in the data active = activity change below about -60%; inconclusive = no clear call, values can overlap the other calls; inactive = above about -39%; also: % is scaled to controls: 0 for no effect and ±100 for the full control effect
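Luciferase read-out from HCMV-luciferase-infected HFFs (MOI 1 PFU/cell) 72 h post infection at 37C; compounds added after 16 h cell attachment; activity normalized between buffer-only basal and Salinomycin (10uM) inhibitor controls.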
Shiga toxin inh: A qHTS for Small Molecule Inhibitors of Shiga Toxin; inhibition, % at 38.7 µM; Vero cells, Shiga toxin protein synthesis inhibition reporter; hit rate 9.2% among 290,000; AID 2315, 2010; in the data active = inhibition mostly above about 28%, no sharp cut-off; inactive = mostly below about 43%; also: 0% is about no effect
Pf growth 96h: Primary qHTS for delayed death inhibitors of the malarial parasite plastid, 96 hour incubation | P. falciparum luciferase reporter growth, 96 h | Potency, µM (doses to about 28.7 µM), for the others: top-dose activity change, negative = inhibition, hits mostly inhibitors | hit rate 6.9% among 320,000 | AID 504834, 2011; also: potency is read from the fitted curve at half-maximal effect; % is scaled to controls: 0 for no effect and ±100 for the full control effect
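Readout is luminescence from an integrated firefly luciferase in P. falciparum. Red cells, 2% hematocrit and 0.05% parasitemia final, were cultured with compound through two parasite generations (96 hours) at 37 C, 5% CO2.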
The depositor's hits bear a star; i = inactive; ? = inconclusive; / = no result given. An excerpt weighted towards active compounds, which were near 20% of everything screened. Unless noted, calls follow the shape of the dose curve; as a rule, active = well fitted inhibition curve with a large enough effect; inconclusive = small, poorly fitted or top-dose-only effect, or another doubt; inactive = no such curve, though single readings can be large or run the other way.

SMILES	CHX counter	Pf growth 48h	HCMV inh	Shiga toxin inh	Pf growth 96h
Cc1cc(N)n(-c2cc(C)c3ccccc3n2)n1	46*	445%	164	79*	i
CCOC(=O)C1(CCOc2ccccc2)CCN(Cc2ccccc2O)CC1	/	/	18	/	/
O=C(O)c1ccc(COc2ccccc2/C=C2\NC(=O)N(Cc3ccccc3)C2=O)cc1	2	?	-34	-9	?
Cc1ccc(CNC(=O)NCc2ccccc2)cc1	26*	110%	8	149*	65%
COc1ccc(-n2c(=S)[nH]c3cc(C(=O)Nc4ccc(C)c(F)c4)ccc3c2=O)c(OC)c1	9	-14%	-76*	37	-17%
C#CCOCCOCCOCCNc1nc(N2CCOCC2)nc(N2CCN(C(=O)[C@H](Cc3ccc(O)cc3)n3cc([C@@H](N)CC(C)C)nn3)CC2)n1	-2	5.2µM*	11	-17	12µM*
CN(C(=O)c1nn(C)c2c1CSc1ccccc1-2)c1ccccc1Cl	25*	-6%	-15	33*	-14%
COc1ccccc1CNC(=O)CSc1nnc(C)c2c(C)n(-c3ccccc3)nc12	/	/	-26	/	/
Cc1cccc(Cl)c1NC(=O)N1CCCN(c2nc3ccc(Cl)cc3s2)CC1	25*	?	-35	44*	?
CCOC(=O)Cc1csc(NC(=O)c2ccc(Br)cc2)n1	8	21%	-24	40	14%
CCOC(=O)c1c(NC(=O)c2cc3nc(-c4ccc(OC)cc4)cc(C(F)(F)F)n3n2)sc2c1CCC(C)C2 (configuration not stated)	/	/	12	/	/
CCCC(C(=O)NNC(=O)c1ccncc1)c1ccccc1 (configuration not stated)	/	/	-14	/	/
COc1ccc(N2CCN(C(=O)C3CCN(Cc4nc(-c5ccc(Cl)cc5)oc4C)CC3)CC2)cc1	/	/	-3	/	/
COC(=O)c1c(C(=O)OC)c(-c2ccc(Cl)cc2)n2c1CS(=O)(=O)C2	-3	1.5µM*	-26	-10	?
COC(=O)Cc1c(C)c2cc3c(c(C)c2oc1=O)OCN(CCc1ccc(F)cc1)C3	/	/	-21	/	/
Cc1ccc2nc(Nc3nc(-c4ccccc4)cc(=O)[nH]3)nc(C)c2c1	-3	?	-67*	-17	?
CN(C)CCNCc1ccc(OC2CCCC2)cc1	-3	/	40	-9	9.3µM*
O=C(COC(=O)c1ccc(O)cc1)Nc1cc(S(=O)(=O)N2CCCCCC2)ccc1Cl	/	/	76	/	/
O=C(Nc1ncccc1O)c1cccc(S(=O)(=O)N2CCc3ccccc32)c1	-3	4%	8	-9	?
CC(CNC(=O)c1ccccc1Cl)c1ccccc1 (configuration not stated)	34*	49%	6	36*	4%
Cc1ccc(NC(=O)CCC(=O)NNC(=O)c2cccs2)cc1C	17	21%	40	-15	/
CC(C)C(=O)Nc1ccc(N2CCCC2)cc1	7	/	?	-9	4.1µM*
Cc1nn(-c2ccccc2)c(Cl)c1/C=C/C(=O)c1ccccc1	19*	/	/	45	?
CC(C)c1ccc(S(=O)(=O)c2cnc(SCC(=O)Nc3cccc(C(F)(F)F)c3)nc2N)cc1	/	/	-24	/	/
Cc1nnc(SCc2ccccc2Cl)c2cc3sccc3n12	/	/	-17	/	/
O=C(/C=C/c1ccc(Cl)c([N+](=O)[O-])c1)Nc1ccc(N2CCCC2)cc1	-3	-24%	?	-7	?
Cc1ccccc1OCC(=O)Nc1cc(S(=O)(=O)N2CCCCC2)ccc1N1CCN(C)CC1	-2	4%	?	-9	?
C#CCNC(=O)C[C@@H]1C[C@@]2(C(=O)OCC)CCC=C2N(Cc2ccco2)C1=O	/	/	47	/	/
O=C(Nc1nnc(C2CC2)s1)C1CCCCN1S(=O)(=O)c1ccccc1 (configuration not stated)	-2	13µM*	-17	-9	-10%
CCc1cccc(NC(=O)Cc2ccc(OC)c(OC)c2)c1	-2	-9%	-82*	-4	0%

Source: PubChem BioAssay (National Center for Advancing Translational Sciences (NCATS))
